Hit rate of the full screen: of about 96,000 compounds, about 19,000 (20%) were called active. A selection follows. A number with no mark means an inactive call.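 The calls were made as follows: active = blocking of liver enzyme CYP2C9 beyond about 50% at 5 µM (limit read from the data); inactive = the rest.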 Residues, ends and D or L forms follow the SMILES beside them. *: point of attachment. Bz = O=C(c1ccccc1)*

The target of this test is Cytochrome P450 2C9 (Homo sapiens) (UniProt P11712). Briefly: blockers of cytochrome P450 2C9 activity – biochemical, luminescence, ADME assay, primary screen (AID 777). As to conditions: CYP2C9 Supersomes, luciferin-H conversion, at 5 µM, hits give high values.
Cytochrome P450 2C9 (Homo sapiens), sequence (P11712 whole entry, looked up): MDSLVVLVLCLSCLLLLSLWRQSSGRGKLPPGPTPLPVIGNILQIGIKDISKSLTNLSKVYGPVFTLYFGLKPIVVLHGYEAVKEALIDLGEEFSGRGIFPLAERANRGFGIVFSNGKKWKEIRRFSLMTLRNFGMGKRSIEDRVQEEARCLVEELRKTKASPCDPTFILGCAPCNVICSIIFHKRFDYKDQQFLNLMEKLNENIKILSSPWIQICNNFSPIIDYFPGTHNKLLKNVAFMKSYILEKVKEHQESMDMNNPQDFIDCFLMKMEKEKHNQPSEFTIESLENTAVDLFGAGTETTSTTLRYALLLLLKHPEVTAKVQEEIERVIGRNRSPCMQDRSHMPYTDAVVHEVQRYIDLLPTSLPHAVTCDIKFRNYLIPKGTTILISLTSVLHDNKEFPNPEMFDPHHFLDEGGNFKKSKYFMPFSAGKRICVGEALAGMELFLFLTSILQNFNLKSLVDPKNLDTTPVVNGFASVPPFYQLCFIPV
Turning to `CC(=O)c1cn(CCCCCCCCCCn2cc(C(C)=O)c(=O)[nH]c2=O)c(=O)[nH]c1=O`, the inhibition was 3.4%. To `Cc1cc([N+](=O)[O-])c(-c2ccc(/C=N/n3cnnc3)o2)cc1Cl` belongs 77% (active). Turning to `Cc1ccc(OCCCC(=O)Nc2ccc(N3CCOCC3)cc2)cc1`, the inhibition was 15.2%. To `Cc1ccc(-c2csc(-c3c[nH]c4ccccc34)n2)cc1` belongs 9.8%. The same measure for `C/C(=N\c1nc2ccccc2n1C)c1cc(Cl)ccc1O`: -7.5%. The same measure for `Cc1cc(-c2ccc(/C=N/n3cnnc3)o2)c([N+](=O)[O-])cc1C`: 50.5% (active); for `COc1ccc(N(C(=O)c2cccnc2)S(=O)(=O)c2ccc3c(c2)n(C)c(=O)n3C)cc1`: 86.2% (active); for `Cc1ccc(C)c(N2C(=O)CS/C2=N\NC(=O)c2ccccc2Cl)c1`: 77.7% (active). Turning to `Cc1ccccc1C(=O)Nc1cccc(-c2nnc(SCC(=O)O)n2C)c1`, the inhibition is -11.4%. Consider `COc1ccc(S(=O)(=O)N(CCCN2CCCC2=O)Cc2cc3c(C)ccc(C)c3[nH]c2=O)cc1`, for which the inhibition is 85.6% (active). Consider `O=C(NC(Cc1ccccc1)C(=O)N1CCCC1C(=O)O)c1ccccc1` (stereo not drawn) (Bz-Phe-Pro-OH; configuration not given here), for which the inhibition was -5.7%. To `CCCOc1ccc(C2c3c(oc4cc(C)c(C)cc4c3=O)C(=O)N2CCCN2CCOCC2)cc1` (configuration not stated) belongs 90.7% (active); to `CC(=O)N1CCN(CCN=CC2=C(O)CC(C)(C)CC2=O)CC1`, 4%.

In the case of `CC(CC(=O)Nc1cc(C(F)(F)F)ccc1Cl)c1ccccc1` (configuration not stated), the inhibition is -141%.

For the molecule `COc1ccc(Cl)cc1S(=O)(=O)N1CCN(CC(=O)C(C)(C)C)CC1`, the inhibition is -142%. To `O=S1(=O)CCN2C(=N1)SC1=C2CCN(Cc2ccccc2)C1` belongs 0.4%; to `Cc1cccc(N2CC(C)Cn3c2nc2c3c(=O)n(CC(=O)OCc3ccccc3)c(=O)n2C)c1` (configuration not stated), 86.9% (active); to `CCOC(=O)C1(Cc2ccc(O)cc2)NC(c2ccccc2F)C2C(=O)N(C)C(=O)C21` (configuration not stated), -15.1%. The same measure for `O=c1c(-c2ccccc2)coc2c(CN3CCOCC3)c(O)ccc12`: 7.7%. The same measure for `COc1ccccc1N1CC(O)=C(c2nc3ccccc3s2)C1=N`: 26.8%; for `O=S(=O)(c1ccccc1)N(CC(O)CN1CCCCC1)c1ccccc1` (configuration not stated): 56% (active); for `CCc1nn(-c2cc(Oc3cccc4ccccc34)nc(-c3ccccc3)n2)c(N)c1C#N`: 20%.

In the case of `COc1ccc(COC(=O)c2n[nH]c3ccccc23)cc1F`, the inhibition is 54.1% (active). The same measure for `CC12COC3(C(=O)Nc4ccc(Cl)cn4)CC1CCC32C` (configuration not stated): 11.1%; for `COC(=O)c1ccc(S(=O)(=O)N2CCC(c3nc4ccccc4o3)CC2)cc1`: 16.8%. In the case of `COc1ccccc1NC(=O)/C=C/C(N)=O`, the inhibition was -19.3%. Take `O=P(O)(CN1CCCCC1)CN1CCCCC1`: the inhibition is -9.6%. To `COc1ccc(NC(=O)C(CC(C)C)NS(=O)(=O)c2ccc3c(c2)CCN3C(C)=O)cc1OC` (configuration not stated) belongs 7.4%; to `O=C1CN(C(=O)COC(=O)C2CC(=O)N(Cc3ccco3)C2)c2ccccc2N1` (configuration not stated), -13.2%. On to `COCCNC(=O)c1onc(CSc2cccc(C)c2)c1C(=O)O`, for which the inhibition is 30.2%. For the molecule `Cc1cc(C)c2cc(CN(Cc3nnnn3Cc3ccc(F)cc3)C3CCCC3)c(=O)[nH]c2c1`, the inhibition is -7.2%.

Regarding `COc1ccc(CN2CN(C(C)C)CSC2=S)cc1`, the inhibition was 34%. To `Cc1noc(/C=C/c2ccco2)c1S(=O)(=O)N1CCC(C(=O)N2CCc3ccccc32)CC1` belongs 76.9% (active); to `C=C(C)Cn1c(C)cc(C)c(S(=O)(=O)c2ccccc2C)c1=O`, 36.5%. The same measure for `O=C(NC(c1ccccc1)c1ccccc1)N1CCN(CCO)CC1`: 4%; for `CCNC(=S)NNC(=O)Cc1ccccc1`: 1.3%; for `Cc1nn(C)cc1/C=N/NC(=O)c1sc2ccccc2c1Cl`: 23.6%. As to `CSCCC(NC(=O)c1ccc(=O)n(C)n1)c1nc2ccccc2[nH]1` (configuration not stated), the inhibition is 10.3%. The same measure for `CC(C)Cc1oc(C(=O)O)cc1CN`: -3.5%.

Consider `O=C1[C@@H]2C(Cc3ccc(O)cc3)NC3(C(=O)Nc4ccc(F)cc43)[C@@H]2C(=O)N1c1ccc(F)cc1` (some centres not stated), for which the inhibition is 50.6% (active). To `CCOC(=O)CSc1nc2sc3c(c2c(=O)[nH]1)CC(C)(C)OC3` belongs 15.3%; to `O=C(c1cn(-c2ccccc2)nc1-c1cccnc1)N1CCCCC1`, 52.5% (active); to `C=CCc1cccc2cc(C(=O)N3CCN(C(=O)OCC)CC3)c(=O)oc12`, -112%. The same measure for `CCCCNc1nc2c(c(=O)[nH]c(=O)n2C)n1CCOc1ccccc1`: 23.9%; for `COc1c(C(=O)N2CCCC2)ccc2ccccc12`: -19.3%; for `CCCCn1c(SCc2ncc(-c3ccccc3)o2)nc2cc(S(N)(=O)=O)ccc21`: 54.5% (active). The same measure for `CCCc1[nH]nc2c1C(c1c(C)nn(-c3ccccc3)c1Cl)C(C#N)=C(N)O2` (configuration not stated): 52.8% (active); for `N=c1c2c(-c3ccccc3)c(-c3ccccc3)oc2ncn1Cc1ccco1`: 45.2%. On to `CC1(C)CC(CCC(=O)Nc2ccccc2Cl)C(=O)O1` (configuration not stated), for which the inhibition was -35.4%. As for `Cc1ccccc1Nc1nc(N)nc(CN2CCN(c3ccccn3)CC2)n1`, the inhibition is 23.8%.

Take `COc1ccc(CC(=O)Nc2nc3n(n2)C(c2ccccc2)CC(=O)N3)cc1OC` (configuration not stated): the inhibition was -5.5%. With `CC1(C)Cc2c(sc3nc4n(c(=N)c23)CCCCC4)CO1`, the inhibition is 3.2%. The same measure for `COc1ccc(N2CCN(CCNC(=O)CCN3C(=O)COc4ccccc43)CC2)cc1`: -2.8%.

Turning to `CC1CCC(NC(=O)c2ccc(N3CCCC3=O)cc2)CC1` (configuration not stated), the inhibition is 5.2%.

`O=S(=O)(Nc1ccc2nc(-c3ccco3)[nH]c2c1)c1ccccc1`: the inhibition was 85.2% (active). With `O=C(CSCc1ccc([N+](=O)[O-])cc1)NCCSCc1ccccc1`, the inhibition was 44.2%. To `CC1CC(c2ccccc2)n2nc(NC(=O)c3cccs3)nc2N1` (configuration not stated) belongs 0.9%. To `O=S(=O)(NCc1cccnc1)c1ccc(Cl)nc1` belongs 6.6%; to `CCOC(=O)CNC(=O)c1nn(-c2cccc(OC)c2)c(=O)c2ccccc12`, 29.6%. Take `COC(=O)CNS(=O)(=O)c1ccc(OC)cc1`: the inhibition is -0.5%. `Cn1c(SCC(=O)Nc2cccc(O)c2)nnc1-c1ccc(S(=O)(=O)N2CCOCC2)cc1`: the inhibition is 7.5%. Consider `CC(C)(C)NC(=O)Cn1cnc([N+](=O)[O-])n1`, for which the inhibition was -14.1%. Consider `COc1ccccc1C1C2=C(COC2=O)Nc2cc3c(cc21)OCO3` (configuration not stated), for which the inhibition was 28.2%. To `C=CCOc1cccc(CNn2cn[nH]c2=S)c1` belongs -16.1%. The same measure for `CCCCNCc1ccc(SC)cc1`: 4.1%; for `CCOC(=O)c1c(N)c(C#N)nn1-c1ccccc1C(=O)OC`: -2.3%; for `CCCCOc1ccc(C(=O)NCc2ccco2)cc1`: 15.5%. As for `CC1(C)CC(=O)C=C(NCCCNC2CCCCC2)C1`, the inhibition is 1%.

Regarding `CCCCCCSc1nsc(N)n1`, the inhibition was 1.5%. The same measure for `Cc1ccc(N(C(=O)CC2NC(=O)NC2=O)C2(C(=O)NC3CCCC3)CCCCC2)cc1` (configuration not stated): 46.4%; for `CC(C)(C)c1nc(NCC2CCCO2)c2nnn(Cc3ccccc3)c2n1` (configuration not stated): 32.7%. Consider `COc1cc2c(cc1NC(=O)CN1CCN(S(=O)(=O)c3ccc(F)cc3)CC1)oc1ccccc12`, for which the inhibition was 78.7% (active). In the case of `O=C(Nc1cnccn1)c1cccnc1`, the inhibition was -0.8%.

On to `COc1cc(C(=O)N2CCN(C/C=C/c3ccccc3)CC2)cc(OC)c1C`, for which the inhibition was 67.7% (active). The same measure for `CC(=O)Nc1ccc(N2CCOCC2)c(C(=O)Nc2cccc(C)c2)c1`: 49.6%; for `Cc1nnc(SCC(=O)NCCOc2ccc(Cl)cc2)n1-c1ccccc1`: 37.2%.

As for `CO/N=C(/CS(=O)(=O)c1ccc(Br)cc1)c1ccc(OC)cc1`, the inhibition is 91.6% (active).

On to `Cc1ccc(N(NC(=O)C(C)(C)O)C(=O)c2ccccc2)cc1C`, for which the inhibition is 2.5%. On to `CCC(=O)Nc1ccc(C(=O)Nc2cccc(OC)c2)cc1`, for which the inhibition was -13.5%. To `COc1ccccc1Cn1c(=S)[nH]c2cc(C(=O)N3CCN(C)CC3)ccc2c1=O` belongs -2.6%; to `CCCC(C(=O)NCc1ccco1)N(C(=O)CNS(=O)(=O)c1ccccc1)C1CCCC1` (configuration not stated), 40.6%; to `COc1ccc(-c2cc3nc(C)c(CCC(=O)NC(C)CCc4ccco4)c(C)n3n2)c(OC)c1` (configuration not stated), 37.5%. In the case of `Cc1cc2cc(CN(Cc3cccs3)Cc3nnnn3CC3CCCO3)c(=O)[nH]c2cc1C` (configuration not stated), the inhibition was -32.2%. The same measure for `O=C(CN1C(=O)COc2ccccc21)NCCN1CCc2ccccc2C1`: 25%; for `CCOC(=O)c1sc(N(Cc2ccccc2)C(=O)CN2C(=O)CN(C)C2=O)nc1C`: 57.9% (active); for `Cc1nc(C)c2c(c1C(F)(F)F)-c1ccccc1C2(F)F`: -9.6%.

Consider `Fc1ccc(N2N=C(c3cccs3)CC2c2ccco2)c(F)c1` (configuration not stated), for which the inhibition was 15.7%.

For the molecule `COC(=O)CN(c1nc(C)c(Cl)c(OC)n1)S(=O)(=O)c1ccc(C)cc1`, the inhibition was 34.3%.

In the case of `COc1ccc(C(=O)N(Cc2ccc(N(C)C)cc2)C2CCS(=O)(=O)C2)cc1` (configuration not stated), the inhibition was -2.3%. Turning to `COc1cc(OC)nc(NC(=O)CCl)n1`, the inhibition was -14.2%. The same measure for `Cc1ccc(S(=O)(=O)N/N=C\c2cc3c(cc2[N+](=O)[O-])OCO3)cc1`: -13%; for `N#C/C=C1\Sc2ccccc2C(=O)N1CC(=O)N1CCN(S(=O)(=O)c2ccccc2)CC1`: -15.4%. On to `CCN(c1ccccc1)S(=O)(=O)c1cccc(C(=O)O)c1`, for which the inhibition was 33.3%. With `CCn1cc(C(=O)N/N=C(/C)c2ccc(F)cc2)c(=O)c2cc(F)c(N3CCCC3)cc21`, the inhibition is 5.7%. Take `CCCC1CC(C)(C(=O)Cn2[nH]c(=O)ccc2=O)OC1=O` (configuration not stated): the inhibition was -20.1%. On to `CCCNC(=O)c1ccc(Cl)c(Cl)c1`, for which the inhibition was -10.8%. `COc1ccc(C(=O)N2CCc3cc(OC)c(OC)cc3C2c2cccc([N+](=O)[O-])c2)cc1` (configuration not stated): the inhibition is 64.4% (active).

In general, inhibition refers to the relative decrease from the control value, in per cent.
